Structures are written as SMILES. Results filed as inconclusive are left out. Calls of active or inactive are those of the source. Calls follow the shape of the dose curve; as a rule, active = well fitted inhibition curve with a large enough effect; inconclusive = small, poorly fitted or top-dose-only effect; inactive = no such curve, though single readings can be large or run the other way.
Potency is read from the fitted curve at half-maximal effect.

This experiment in a line: InCell qHTS Assay for Inhibitors of the mTORC1 Signaling Pathway in MEF (Tsc2-/-, p53-/-) Cells: Hit Validation.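 Also: phospho-S6 Ser235/236 signal normalized to propidium iodide cell count per well; nearly all actives have a fitted effect of over 75% in size.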 The following applies: phospho-rpS6 immunofluorescence, 24 h; activity change, negative = inhibition: at 38.3 µM (top of the series).
Consider `C=C(C)CSc1nc(-c2ccccc2)cc(-c2ccc(OC)cc2)c1C#N`, for which the activity change, negative = inhibition was -100%. For the compound `CCc1nn(CC(=O)NCc2ccccc2Cl)c(=O)c2cccn12`, the activity change, negative = inhibition was -100%. Consider `COc1cc(Cl)c(C)cc1NC(=O)C1CCN(c2nc3ccccc3n3cccc23)CC1`, for which the activity change, negative = inhibition is -100%.

`COc1ccc(C(F)(F)F)cc1NC(=O)c1sc2nc(-c3cccs3)ccc2c1N`: the activity change, negative = inhibition is -11%. `O=C(Cn1c(=O)c2cccn2c2ccccc21)NCc1ccccc1F`: the activity change, negative = inhibition is -100%.

As for `CCS(=O)(=O)c1ncc(Cl)c(C(=O)N2CCN(c3cccc(Cl)c3)CC2)n1`, the Potency is 2610 nM (active). Regarding `COc1cc(NC(=O)Cn2nc(C(F)(F)F)c3c2CCCC3)c(OC)cc1Cl`, the activity change, negative = inhibition was -100%. Still for that read-out and setting: under `CCOC(=O)N1CCN(Cc2nc3cc(NC(=O)c4ccc([N+](=O)[O-])cc4)ccc3n2C(C)C)CC1` stands -100%; under `Cc1ccc(NC(=O)CSc2nc(-c3ccco3)cc(C(F)(F)F)n2)cc1C`, -100%. The same measure, in the same setting: in the case of `CN(Cc1ccccc1)C(=O)CSc1c2c(nc3ccc(Cl)cc13)CCCC2` it was -100%. For the compound `Cc1ccc(C)c(NC(=O)c2nc(S(=O)(=O)Cc3ccc(F)cc3)ncc2Cl)c1`, the Potency was 3290 nM (active). Take `COc1cccc(/C=C(\C#N)c2nc3ccc(C)cc3[nH]2)c1`: the activity change, negative = inhibition is -100%. On the same count and under the same terms, under `Cc1c(C2=CCN(S(=O)(=O)c3ccc(Br)cc3)CC2)c2ccccc2n1CC(=O)N1CCCC1` stands -100%. Turning to `CCN(CC)Cc1c(NC(=O)c2ccc(OC)cc2)sc2c1CCCC2`, the activity change, negative = inhibition is 1.72%. With `COc1ccc(C(=O)N2CCN(C(=O)COc3ccc(Br)cc3)CC2)cc1OC`, the activity change, negative = inhibition was -100%. As for `Cc1ccc(S(=O)(=O)Nc2ccc3c(c2)c(C(=O)OC(C)C)c(C)n3S(=O)(=O)c2ccc(C)cc2)cc1`, the activity change, negative = inhibition is -100%. Still for that read-out and setting: under `CCCCOc1cccc(C(=O)N(Cc2cccs2)c2ccc(OC)cc2)c1` stands -3.36%; under `CCOc1cc(C(Nc2cc(C)ccn2)c2ccc3cccnc3c2O)ccc1OC` (stereo not drawn), -100%.

In the case of `C#CC(C)(CC)NC(=O)Cn1nnc(-c2ccc(OCc3c(F)cccc3Cl)cc2)n1` (stereo not drawn), the activity change, negative = inhibition was -100%. Regarding `COc1ccc(C)cc1NC(=O)CSc1ccc(-c2ccccn2)nn1`, the activity change, negative = inhibition is -100%. On to `Fc1ccc(Nc2nc3nonc3nc2Nc2cccc(C(F)(F)F)c2)cc1`, for which the activity change, negative = inhibition is -100%.

In the case of `COc1cc(C(=O)Nc2ccc(NC(=O)c3ccc(C(C)(C)C)cc3)cc2)cc(OC)c1OC`, the activity change, negative = inhibition was -100%.

In the case of `CCc1cccc(NC(=O)c2oc3ccc4c(c3c2C)C(=O)CC(C)(C)O4)c1`, the activity change, negative = inhibition is -100%. Still for that read-out and setting: in the case of `COc1ccc(NC(=O)CSc2nc3ccccc3nc2N2CCC(C)CC2)cc1` it was -100%; in that of `COc1cc(O)ccc1-c1nc2ccc(Br)cn2c1Nc1ccccc1C`, -100%; in that of `COc1ccc2cc(CNc3ccccc3)c(=O)n(CC(=O)Nc3ccc(C)cc3C)c2c1`, -13.3%. Still for that read-out and setting: under `CC1CCCCN1c1nnc(NC(=O)Nc2ccccc2F)s1` (stereo not drawn) stands -100%; under `CCOc1ccccc1NC(=O)CN1C(=O)C(=O)c2ccccc21`, -100%; under `Nc1nc(Nc2ccccc2F)sc1C(=O)c1ccc(Cl)cc1`, -100%. Still for that read-out and setting: under `Cc1cccc(C2C=C(c3ccc(C)c(C)c3)Nc3nnnn32)c1` (stereo not drawn) stands -17.1%. `COc1ccc2c(c1)CCc1c(C(=O)Nc3c(C)nn(Cc4ccc(Cl)cc4)c3C)noc1-2`: the activity change, negative = inhibition is -100%.

Take `Nc1c(C(=O)NCc2ccccc2)nnn1Cc1cccc(Br)c1`: the activity change, negative = inhibition was -100%.

`COc1ccccc1CCNC(=O)C1CCN(c2nnc(-n3cccc3CNc3ccc(C)cc3)s2)CC1`: the activity change, negative = inhibition was -100%. Regarding `Cc1cccc(NS(=O)(=O)c2ccc3[nH]c4c(c3c2)CCCCCC4)c1`, the activity change, negative = inhibition was -100%.

Regarding `CCOC(=O)N1CCN(Cc2nc3cc(NC(=O)c4ccc(F)cc4)ccc3n2C(C)C)CC1`, the activity change, negative = inhibition is -100%.

Turning to `COc1cc(C(=O)N(CCCN(C)C)c2nc3c(OC)cccc3s2)cc(OC)c1OC`, the activity change, negative = inhibition is -100%. With `O=C(NCC(c1cccs1)S(=O)(=O)c1cccs1)c1ccccc1` (stereo not drawn), the activity change, negative = inhibition was -100%. Same read-out and setting: under `CC(=O)Nc1ccc2nc(-c3cc(C)ccc3C)[nH]c2c1` stands -100%.
